{"source": "PubChem BioAssay (NCI)", "note": "This is part of a sample that, as a whole, favours compounds with a hit. Of some 83,000 tested, about 20% had one in any assay.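 The endpoint reported here, percent growth, reads 100 for growth as untreated, 0 for no net growth and -100 for all cells dead.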 Calls of active or inactive are those of the source. How the source made its calls: active means growth percent below 10; inactive means the rest.", "data": [{"tested_on": "MDA-MB-231 breast", "test": "NCI-60 one-dose screen, 48 h (100 = growth as untreated, 0 = no growth, -100 = all killed)", "conditions": "10 µM unless noted", "values": [{"smiles": "COC(=O)c1ccc(Cn2cnc3c(N)ncnc32)cc1", "growth": "87.7% (inactive)"}, {"smiles": "CCOc1nc(-c2ccccc2)cc2c(O)c(C(=O)O)[nH]c(=O)c12", "growth": "104% (inactive)"}, {"smiles": "COc1ccc(Nc2nc(SC)nc(-c3cccc([N+](=O)[O-])c3)c2C#N)cc1", "growth": "45.1% (inactive)"}, {"smiles": "CN(C)[C@@H]1C(=O)C(C(=O)NCc2nc3[nH]cnc(=S)c3[nH]2)=C(O)[C@@]2(O)C(=O)C3=C(O)c4c(O)cccc4[C@@](C)(O)[C@H]3C[C@@H]12", "growth": "47.5% (inactive)"}, {"smiles": "CCOC(=O)c1sc2nc(-c3cccc(O)c3)nc(N3CCOCC3)c2c1C", "growth": "47.6% (inactive)"}, {"smiles": "O=C1/C(=C/c2ccccc2)SC(=S)N1CCc1ccc(O)cc1", "growth": "87.3% (inactive)"}, {"smiles": "OCC(O)c1nc2ccc3[nH]ncc3c2c2c1CCCC2", "note": "(configuration not stated)", "growth": "1.65% (active)"}, {"smiles": "CC[C@@H]1O[C@H](O[C@@H](c2cnc[nH]2)[C@H](NC(=O)c2nc([C@H](CC(N)=O)NC[C@@H](N)C(N)=O)nc(N)c2C)C(=O)N[C@H](C)[C@H](O)[C@H](C)C(=O)N[C@@H](C(=O)NCCc2nc(-c3nc(C(=O)NCCCCN=C(N)N)cs3)cs2)[C@@H](C)O)[C@H](O[C@@H]2O[C@H](CO)[C@H](O)[C@H](OC(N)=O)[C@@H]2O)[C@H](C)[C@@H]1C", "growth": "88.7% (inactive)"}, {"smiles": "COc1cc2c(cc1-c1c(C)noc1C)ncc1nc(C3CCC(F)(F)CC3)n([C@H](C)COC(F)F)c12", "growth": "44.1% (inactive)"}, {"smiles": "O=C1c2c(O)cc(O)cc2-c2c(-c3ccc(O)cc3)oc3cc(O)cc1c23", "growth": "66.8% (inactive)"}, {"smiles": "CCN1CCN(c2nc(NCCNc3ccnc4cc(Cl)ccc34)c3ccccc3n2)CC1", "growth": "-73% (active)"}, {"smiles": "O=S(=O)(Nc1ccc(Br)c(Cl)c1)c1ccc(-c2cnc(C3CC3)o2)cc1", "growth": "33.6% (inactive)"}, {"smiles": "Cc1nn(-c2cc(=O)[nH]c3ccc(Cl)cc23)c(N)c1C#N", "growth": "96.9% (inactive)"}, {"smiles": "Clc1ccc2c(NCCCCNc3nc(N4CCOCC4)nc4ccccc34)ccnc2c1", "growth": "-58.3% (active)"}, {"smiles": "CCOc1nc(-c2ccccc2)cc2c(O)c(C(=O)N/N=C/c3ccc(O)cc3O)[nH]c(=O)c12", "growth": "43.2% (inactive)"}, {"smiles": "O=C(O)c1ccc(NC(=O)c2ccc(-c3cccc([N+](=O)[O-])c3)o2)cc1", "growth": "96.1% (inactive)"}, {"smiles": "Cc1ccc(NS(=O)(=O)c2ccc(-c3cnc(C4CC4)o3)cc2)cc1C", "growth": "40.1% (inactive)"}, {"smiles": "O=c1ccccc(-c2ccc(-c3ccco3)cc2)c1O", "growth": "40.2% (inactive)"}, {"smiles": "CC(C)CC1C(=O)N2CCC[C@H]2C2(O)O[C@](NC(=O)C3C=C4c5cccc6[nH]c(Br)c(c56)C[C@H]4N(C)C3)(C(C)C)C(=O)N12", "note": "(some centres not stated)", "growth": "46.3% (inactive)"}, {"smiles": "C=CC(=O)Nc1cccc(-c2nc(SC)nc(NCCN3CCOCC3)c2C#N)c1", "growth": "87.9% (inactive)"}, {"smiles": "O=S(=O)(Nc1ccc(NS(=O)(=O)c2ccccc2)c(Cl)c1)c1ccccc1", "growth": "104% (inactive)"}, {"smiles": "O=C(N=Nc1c(O)[nH]c2ccccc12)c1cc(-c2ccccc2)on1", "growth": "93.1% (inactive)"}, {"smiles": "O=C1NC(=S)NC(=O)C1CC(=O)n1c(-c2ccccc2)nc2ccccc21", "growth": "88% (inactive)"}, {"smiles": "Cn1c(O)c(N=NC(=O)c2cc(-c3ccccc3)on2)c2ccccc21", "growth": "95.6% (inactive)"}, {"smiles": "CN1CCN(Cc2ccc(NC(=O)c3cncc(C#Cc4cncn5ccnc45)c3)cc2C(F)(F)F)CC1", "growth": "54.5% (inactive)"}]}, {"tested_on": "RXF 393 renal", "test": "NCI-60 one-dose screen, 48 h (100 = growth as untreated, 0 = no growth, -100 = all killed)", "conditions": "10 µM unless noted", "values": [{"smiles": "c1csc(C2=NN3C(C2)c2ccccc2OC3c2ccncc2)c1", "note": "(configuration not stated)", "growth": "105% (inactive)"}, {"smiles": "CC1=CC(C)(C)Nc2ccc(Cc3ccc4c(c3)C(C)=CC(C)(C)N4)cc21", "growth": "79.6% (inactive)"}, {"smiles": "CCCCn1c(-c2ccc(C(=O)O/N=C(\\N)c3ccc4ccccc4c3)cc2)nc(-c2ccccc2)c1-c1ccccc1", "growth": "58.2% (inactive)"}, {"smiles": "O=C(Nc1ccc(Cl)cc1)c1cc2cc(F)ccc2cc1O", "growth": "13.6% (inactive)"}, {"smiles": "Cn1cc(-c2nonc2-c2cn(C)c3ccc(F)cc23)c2cc(F)ccc21", "growth": "46.7% (inactive)"}, {"smiles": "CCN(CC)S(=O)(=O)c1ccc(OC)c(NC(=O)c2[nH]c(C)c3c2CCCCC3=O)c1", "growth": "38.9% (inactive)"}, {"smiles": "COc1cccc(-c2nc3sccn3c2-c2ccnc(NCCCNS(=O)(=O)c3cccc(F)c3)c2)c1", "growth": "66.7% (inactive)"}, {"smiles": "COc1cc(/C=C/c2cc(/C=C/c3ccc(O)c(OC)c3)n(-c3c(C)cccc3C)c(=O)n2)ccc1O", "growth": "-32.1% (active)"}, {"smiles": "COc1cccc(-c2nc(SCC(=O)Nc3ccc(C(=O)/C=C/c4ccc(OC)c(OC)c4)cc3)[nH]c(=O)c2C#N)c1", "growth": "85.2% (inactive)"}, {"smiles": "Cc1cc(C)c2nc3nc(C)cc(C)c3c(N)c2c1", "growth": "42.5% (inactive)"}, {"smiles": "FC(F)(F)c1ccc(-c2cn3nc(-c4c[nH]c5ccc(Br)cc45)sc3n2)cc1", "growth": "118% (inactive)"}, {"smiles": "CC(=O)O[C@H]1[C@@H]2OC(=O)C(CSc3ccccc3)[C@@H]2C[C@H]2O[C@]2(C)CC/C=C(\\C)CCC[C@@H]1C", "note": "(some centres not stated)", "growth": "-53.3% (active)"}, {"smiles": "Cc1cc(C)nc(SC2=C(Nc3ccc(O)cc3)C(=O)N(Cc3ccccc3)C2=O)n1", "growth": "29.3% [40 µM] (inactive)"}, {"smiles": "COC(=O)c1ccc(Cn2cnc3c(N)ncnc32)cc1", "growth": "102% (inactive)"}, {"smiles": "CCOc1nc(-c2ccccc2)cc2c(O)c(C(=O)O)[nH]c(=O)c12", "growth": "-10.5% (active)"}, {"smiles": "COc1ccc(Nc2nc(SC)nc(-c3cccc([N+](=O)[O-])c3)c2C#N)cc1", "growth": "60% (inactive)"}, {"smiles": "CCOC(=O)c1sc2nc(-c3cccc(O)c3)nc(N3CCOCC3)c2c1C", "growth": "18.4% (inactive)"}, {"smiles": "O=C1/C(=C/c2ccccc2)SC(=S)N1CCc1ccc(O)cc1", "growth": "101% (inactive)"}, {"smiles": "OCC(O)c1nc2ccc3[nH]ncc3c2c2c1CCCC2", "note": "(configuration not stated)", "growth": "-58.4% (active)"}, {"smiles": "COc1cc2c(cc1-c1c(C)noc1C)ncc1nc(C3CCC(F)(F)CC3)n([C@H](C)COC(F)F)c12", "growth": "55.8% (inactive)"}, {"smiles": "O=C1c2c(O)cc(O)cc2-c2c(-c3ccc(O)cc3)oc3cc(O)cc1c23", "growth": "62.1% (inactive)"}, {"smiles": "CCN1CCN(c2nc(NCCNc3ccnc4cc(Cl)ccc34)c3ccccc3n2)CC1", "growth": "-39% (active)"}, {"smiles": "O=S(=O)(Nc1ccc(Br)c(Cl)c1)c1ccc(-c2cnc(C3CC3)o2)cc1", "growth": "-10.6% (active)"}, {"smiles": "Cc1nn(-c2cc(=O)[nH]c3ccc(Cl)cc23)c(N)c1C#N", "growth": "113% (inactive)"}, {"smiles": "Clc1ccc2c(NCCCCNc3nc(N4CCOCC4)nc4ccccc34)ccnc2c1", "growth": "86.3% (inactive)"}, {"smiles": "CCOc1nc(-c2ccccc2)cc2c(O)c(C(=O)N/N=C/c3ccc(O)cc3O)[nH]c(=O)c12", "growth": "-35.2% (active)"}, {"smiles": "O=C(O)c1ccc(NC(=O)c2ccc(-c3cccc([N+](=O)[O-])c3)o2)cc1", "growth": "113% (inactive)"}, {"smiles": "Cc1ccc(NS(=O)(=O)c2ccc(-c3cnc(C4CC4)o3)cc2)cc1C", "growth": "-3.66% (active)"}, {"smiles": "O=c1ccccc(-c2ccc(-c3ccco3)cc2)c1O", "growth": "43.9% (inactive)"}, {"smiles": "CC(C)CC1C(=O)N2CCC[C@H]2C2(O)O[C@](NC(=O)C3C=C4c5cccc6[nH]c(Br)c(c56)C[C@H]4N(C)C3)(C(C)C)C(=O)N12", "note": "(some centres not stated)", "growth": "36.8% (inactive)"}, {"smiles": "C=CC(=O)Nc1cccc(-c2nc(SC)nc(NCCN3CCOCC3)c2C#N)c1", "growth": "89.7% (inactive)"}, {"smiles": "CC(C)c1c(C(=O)c2ccccc2)c(-c2ccccc2)c(-c2ccc(F)cc2)n1CC[C@@H](O)C[C@@H](O)CC(=O)O", "growth": "36.6% (inactive)"}, {"smiles": "O=S(=O)(Nc1ccc(NS(=O)(=O)c2ccccc2)c(Cl)c1)c1ccccc1", "growth": "108% (inactive)"}, {"smiles": "O=C(N=Nc1c(O)[nH]c2ccccc12)c1cc(-c2ccccc2)on1", "growth": "118% (inactive)"}, {"smiles": "O=C1NC(=S)NC(=O)C1CC(=O)n1c(-c2ccccc2)nc2ccccc21", "growth": "110% (inactive)"}, {"smiles": "Cn1c(O)c(N=NC(=O)c2cc(-c3ccccc3)on2)c2ccccc21", "growth": "104% (inactive)"}, {"smiles": "CN1CCN(Cc2ccc(NC(=O)c3cncc(C#Cc4cncn5ccnc45)c3)cc2C(F)(F)F)CC1", "growth": "90.4% (inactive)"}]}]}
